SKN-1 inh – inhibitors of C. elegans SKN-1 | C. elegans VP596 Pgst-4::GFP/RFP ratio, acrylamide-induced, 24 h | AID 624304 | inhibition, % at 21.8 µM | 360,000 tested, 0.49% active;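 active = interference check ratio from 0.5 to 1.5 plus GFP to RFP signal ratio inhibition reaching or exceeding a fixed threshold, cut at about 30% in these data, passing the limit was not always enough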
CHRM1 antagonist – human CHRM1 antagonism; P11229; inhibition, % at 3 µM; CHO-K1 hM1, Fluo-8 calcium fluorescence, ACh EC80 antagonist; 360,000 tested, 1.3% active;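 active = percent inhibition above its own plate's cutoff, namely the mean of that plate's compound wells plus 3 SD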;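 also: peak over basal fluorescence ratio during 140 s after agonist addition; 0% = ACh EC80 plus DMSO and 100% = DMSO alone without agonist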
Target sequence (P11229 whole entry, looked up): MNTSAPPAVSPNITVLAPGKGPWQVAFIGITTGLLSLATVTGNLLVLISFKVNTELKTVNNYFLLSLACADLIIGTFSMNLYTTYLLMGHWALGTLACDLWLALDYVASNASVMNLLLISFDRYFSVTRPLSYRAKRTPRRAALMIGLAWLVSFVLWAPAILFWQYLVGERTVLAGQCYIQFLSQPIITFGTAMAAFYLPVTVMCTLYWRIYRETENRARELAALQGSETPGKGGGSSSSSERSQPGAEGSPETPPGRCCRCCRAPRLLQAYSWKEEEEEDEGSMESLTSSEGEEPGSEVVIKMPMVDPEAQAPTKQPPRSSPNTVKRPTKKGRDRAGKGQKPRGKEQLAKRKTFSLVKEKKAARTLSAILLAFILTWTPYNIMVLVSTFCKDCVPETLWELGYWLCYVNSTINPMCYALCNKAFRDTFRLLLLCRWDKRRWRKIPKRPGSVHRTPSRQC
M1 PAM – potentiates human M1 receptor response to acetylcholine; P11229; CHO-K1 hM1, Fluo-8 calcium fluorescence, ACh EC20; 0% = ACh EC20, 100% = maximal ACh; activation, % at 3 µM; 360,000 tested, 0.088% active; in the data active = activation above about 19%, passing the limit was not always enough
M1 ag – agonists of human M1 muscarinic receptor; activation, % at 3 µM; 360,000 tested, 0.33% active; AID 588814; CHO-K1 hM1, Fluo-8 calcium fluorescence, agonist mode; 0% DMSO, 100% acetylcholine EC100;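 active = activation above the run's mean compound activation plus 3 SD, cut at about 16% in these data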;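 also: peak over basal fluorescence ratio within a 140 s kinetic read after compound addition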
ATG4B inh – blocks human ATG4B protease cleavage of LC3 substrate; Q9Y4P1; ATG4B cleavage of LC3-PLA2, NBD-HPC fluorescence, 1 h; inhibition, % at 8.33 µM; 340,000 tested, 0.51% active; AID 504462; in the data active = inhibition above about 40%
Myeloid diff 2 – compounds promoting myeloid differentiation. ER-HoxA9 myeloid progenitors, lysozyme-GFP differentiation, flow cytometry. calls only at 10 µM. 360,000 tested, 1% active;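 active = normalized GFP-positive differentiation at or above the plate's own cutoff, the solvent-only control mean plus 3 SD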;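 also: cells exposed to compound for four days before flow analysis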
Myeloid diff CP1 – compounds promoting myeloid differentiation | ER-HoxA9 myeloid progenitors, GFP/Mac1 double-positive flow | calls only | AID 651706 | shares compounds with Myeloid diff 2 | 2,300 tested, 2% active;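 active = share of green or green-and-red cells above 9 and 9% in run 1 or 4 and 3% in run 2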
GFP autofluor – flagged as fluorescent in myeloid differentiation counter-screen; shares compounds with Myeloid diff 2; ER-HoxA9 myeloid progenitors, no estrogen, GFP autofluorescence flow cytometry; vehicle wells 0%, positive control 100%; fluorescence response, % (test concentration not listed); 2,300 tested, 7.4% active;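 active = over 5% cells positive for green fluorescent reporter, or over 2% positive for both it and APC stain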;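 also: range taken on the double positive population between DMSO and positive control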
* hit, by the source's call; i = inactive; ? = inconclusive; / = no result shown; + = active, no number. A selection: hits, their analogues and other compounds. The true share with any hit is near 3.5%.

SMILES	SKN-1 inh	CHRM1 antagonist	M1 PAM	M1 ag	ATG4B inh	Myeloid diff 2	Myeloid diff CP1	GFP autofluor
N#CC1C(=O)c2ccccc2C1c1ccccc1 (centres undefined)	11	2	-1	-6	4	?	/	/
O=C(Cn1c(=O)c2cccn2c2ccccc21)NCCCN1CCCCC1	5	1	4	-4	12	i	/	/
CN1CCN(c2ccc(CNC[C@H]3O[C@@H](n4cnc5c(=O)[nH]c(N)nc54)[C@H](O)[C@@H]3O)c(F)c2)CC1	-2	29	-24	-7	/	i	/	/
Cc1cc(NC(=O)c2noc3c2CCCC3)n(-c2ccccc2)n1	7	2	6	0	-8	+	i	0
O=C(NC(Cc1c[nH]c2ccccc12)C(=O)O)/C(=C\c1ccc2c(c1)OCO2)NC(=O)c1ccccc1 (centres undefined)	-19	-12	11	-1	-6	i	/	/
Brc1ccc(C2=Nc3ccccc3C(c3ccncc3)=NN2)cc1	6	3	2	-3	-5	i	/	/
O=[N+]([O-])c1cccnc1N1CCC(c2cc(-c3ccc(Cl)cc3Cl)n[nH]2)CC1	-1	3	-1	-2	24	i	/	/
CCOc1ccc(NC(=O)C(CC)n2nc(C)c3c(C)n(-c4ccccc4)nc3c2=O)cc1 (centres undefined)	1	-23	15	-6	8	i	/	/
O=C(CSc1nc2ccc(F)cc2c(=O)n1-c1ccccc1)Nc1ccc2c(c1)CCC2	4	0	-1	-4	/	+	i	0
CN(C)CCOC(c1ccc(Cl)cc1)c1ccccn1 (centres undefined)	3	42	-24	-8	0	i	/	/
Cc1csc(SCC(=O)c2c(N)n(CC(C)C)c(=O)n(C)c2=O)n1	-14	2	4	-1	3	+	i	51*
COc1ccc(CN2CCC[C@]3(N[C@H](c4ccc(C)cc4)[C@@H]4C(=O)N(Cc5ccccc5)C(=O)[C@@H]43)C2=O)cc1	6	1	-5	-4	/	i	i	0
COc1ccc(-c2noc(CCC(=O)N3CCN(c4cccc(C(F)(F)F)c4)CC3)n2)cc1	10	5	-6	-2	-4	+	i	0
CCCC(=O)Nc1ccc2c(c1)nc(CCN1CCN(c3ccccn3)CC1)n2C	-2	26	-21	-7	6	i	/	/
COCCNC(=O)C1CCCN(Cc2ccc(Cl)cc2)CC1 (centres undefined)	0	-1	-2	-6	/	i	/	/
CCN(CC)CCN1C(=O)C2C3c4ccccc4C(c4ccccc43)C2C1=O (centres undefined)	-2	-28	7	-6	-3	i	/	/
Cc1ccc(C)n1-n1c(C)nc2sc3c(c2c1=O)CCCCC3	9	28*	-21	-5	4	i	/	/
CCOC(=O)C1CCCN(C(=O)CC(c2ccccc2)c2ccccc2)C1 (centres undefined)	13	-16	12	-2	-7	i	/	/
Cc1c(Br)c(O)c(Br)c2sc(=O)oc12	-7	-6	5	-1	3	i	i	0
COc1cccc(Cn2nnc(C(=O)Nc3cc(C)ccc3OC)c2N)c1	-1	-17	9	2	1	+	i	88*
O=C(OCC(=O)c1c[nH]c2ccccc12)c1cccc([N+](=O)[O-])c1	9	4	-3	-2	21	i	/	/
Cc1ccccc1NC(=S)N1CCN(Cc2ccc3c(c2)OCO3)CC1	5	-6	10	-4	-1	i	/	/
Cc1cc(/C=C2\SC(=S)NC2=O)c(C)n1-c1ccccc1	14	-21	12	1	23	i	i	6.9*
CCN(CC(=O)Nc1c(F)cccc1F)C(=O)c1cc([N+](=O)[O-])ccc1N1CCCCC1	9	-6	7	-5	-2	i	/	/
CN1CCC(Oc2ccc(Sc3ccccc3)cc2)CC1	2	11	-1	12	2	i	/	/
SMILES	SKN-1 inh	CHRM1 antagonist	M1 PAM	M1 ag	ATG4B inh	Myeloid diff 2	Myeloid diff CP1	GFP autofluor
CC(C)N(Cc1cc2ccccc2[nH]c1=O)C(=O)C1CCCCC1	2	-3	4	-5	10	i	i	0
COc1ccccc1CN(C)CC(=O)Nc1ccccc1-c1ccccc1	5	-9	9	-14	39	i	/	/
CCOc1ccc(NS(=O)(=O)c2ccc(NC(=S)NC(=O)C(C)C)cc2)cc1	31	9	-2	7	-16	i	/	/
CC(=O)Oc1ccc(/C=C2/SC(=S)N(Cc3ccccc3)C2=O)cc1	-15	-1	12	2	9	+	i	38*
Cc1n[nH]c(C)c1N1C(=O)c2cccc3cc(Br)cc(c23)C1=O	-3	-11	8	-2	-1	i	/	/
O=c1[nH]c(C2CCN(S(=O)(=O)c3ccc(S(=O)(=O)NC4CC4)cc3)CC2)nc2c1nnn2Cc1cccc(F)c1	5	2	0	-11	-26	i	/	/
CCOc1ccccc1N1CCN(C(=S)NCc2ccco2)CC1	9	-7	4	8	4	i	/	/
CCOC(=O)N1CCN(C(=O)c2ccc3c(c2)ncn3C2CCCC2)CC1	-3	14	-15	-15	2	i	i	0
CC1CC(C)CN(CC(=O)NNC(=O)COc2ccc(Cl)cc2)C1 (centres undefined)	2	-2	8	-4	-5	i	/	/
COCCCNC(=O)Cn1nnc(-c2ccc(NC(=O)c3ccc(F)cc3)cc2)n1	24	6	-1	-1	9	i	i	0
COC(=O)C1=C(C)N(Cc2ccccc2)C(=NCc2cc(OC)c(OC)c(OC)c2)N[C@H]1CCc1ccccc1	4	2	7	-10	-7	+	i	0
Cc1cc(C)cc(OCc2nc(-c3cccnc3)no2)c1	0	-5	3	-1	2	+	i	0
CC1CC2(CCCC2)N(C(=O)N(C)C)c2ccc(F)cc21 (centres undefined)	11	-11	6	-2	-8	i	/	/
CCCOc1ccc(-c2nc(OCC)c3ccccc3n2)cc1	8	-1	-1	-2	-10	i	/	/
CC1=NN(c2ccccc2C)C(=O)C1	-5	-14	3	-2	2	i	i	0
Cc1ccc(S(=O)(=O)Nc2cccc(C(=O)NCc3cccnc3)c2)cc1F	15	-9	1	-6	5	i	i	0
Cc1cc2c(cc1C)N(CC(=O)N1CCCC1)C(=O)CC(c1ccccc1)=N2	-22	-12	14	0	-11	i	i	0

Bioassay records from PubChem BioAssay.
